Experimental data reported in PubChem BioAssay (Tox21).
Records with an inconclusive call do not appear. Activity calls are given as the source filed them. The call rests on the fitted dose curve.

assay: qHTS assay for small molecule disruptors of the mitochondrial membrane potential - cell viability (AID 720634); details: HepG2 viability, ATP luminescence (CellTiter-Glo), 1 h; series mostly up to 83.2 µM; activity change, negative = cytotoxicity: at the top concentration;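 further: human HepG2 liver cancer cells; nearly all actives have a fitted effect of over 20% in size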
Source text: U.S. Tox21 Program National Center for Advancing Translational Sciences [NCATS] NIH Chemical Genomics Center [NCGC] U.S. Environmental Protection Agency [EPA] National Institutes of Environmental Health Sciences [NIEHS] National Toxicology Program [NTP] U.S. Food and Drug Administration [FDA] Tox21 Assay Overview: Mitochondrial membrane potential (MMP), one of the parameters for mitochondrial function, is generated by mitochondrial electron transport chain that creates an electrochemical gradient by a series of redox reactions. This gradient drives the synthesis of ATP, a crucial molecule for various cellular processes. Measuring MMP in living cells is commonly used to assess the effect of chemicals on mitochondrial function; decreases in MMP can be detected using lipophilic cationic fluorescent dyes. […] The dye accumulates in the mitochondria of healthy cells as aggregates, with red fluorescence. The mitochondrial potential decreases and the dye could not accumulate in the mitochondria and remains in the cytoplasm in monomers, with green fluorescence. In addition to the mitochondrial potential assay, these cells were also used to test the cytotoxicity by determining the cell viability in the culture based on the quantitation of ATP present. The cytotoxicity was measured in the same assay well of MMP assay.
Tox21 Assay Protocol Summary: 2,000 HepG2 cells in 5 uL/well were dispensed into black, clear-bottom 1536-well plates using a Multidrop Combi (Thermo Scientific) dispenser. The assay plates were incubated for an overnight at 37 C to allow cells to attach to the wells, followed by the transfer of 23 nL compound or DMSO vehicle by a pin tool (Kalypsys). The plates were incubated for 1 hr at 37 C and 5% CO2, followed by the addition of 5 uL of 2X m-MPI dye into each well using Flying Reagent Dispenser (Aurora Discovery) and then CellTiter-Glo reagent was added at 4 uL/well and incubated 30 min at room temperature. Then luminescence intensity was quantified on a ViewLux CCD-based plate reader.
On the % scale 0 is the no-effect control and ±100 the full control effect.

Row | SMILES | activity change, negative = cytotoxicity | outcome
1 | C=CCOC(=O)CCCCCC | 5.52% (inactive) | –
2 | NCc1ccc(S(N)(=O)=O)cc1 | 1.05% [at 39.1 µM] (inactive) | –
3 | Cc1c(C(=O)c2c[nH]n(C)c2=O)ccc(S(C)(=O)=O)c1C1=NOCC1 | 6.1% [at 39.1 µM] (inactive) | –
4 | Cc1ccc(C)c([N+](=O)[O-])c1 | 4.25% (inactive) | –
5 | CCCCOC(=O)[C@H](C)O | -2.9% (inactive) | –
6 | CC(CO)(CO)CO | 3.71% [at 95.3 µM] (inactive) | –
7 | CC(S)C(C)S (stereo not given) | 1.83% [at 95.3 µM] (inactive) | –
8 | CC(=O)C1C(=O)C=C(C)OC1=O (stereo not given) | 3.94% (inactive) | –
9 | CC(C)OC(=O)CCC(=O)OC(C)C | -6.58% (inactive) | –
10 | N[C@@H](Cc1ccc(O)cc1)C(=O)O | 8.38% (inactive) | –
11 | CCCSSCCC | 12.2% (inactive) | –
12 | C/C=C(\C)C(=O)OCCc1ccccc1 | 3.63% (inactive) | –
13 | O=C1c2ccccc2C(=O)c2cc(Cl)ccc21 | 3.06% [at 8.08 µM] (inactive) | –
14 | CN(C)CCCCl | -2.27% [at 95.3 µM] (inactive) | –
15 | CSc1cnccn1 | -3.23% (inactive) | –
16 | C/C=C(\C)C(C)=O | -12.1% (inactive) | –
17 | NCCOCCN | 4.28% (inactive) | –
18 | CC(C)(CO)C(O)C(=O)NCCCO (stereo not given) | 3.39% (inactive) | –
19 | OC[C@@H](O)C(O)[C@@H](O)CO (stereo not given in full) | 9.2% [at 95.3 µM] (inactive) | –
20 | CC1OCCC1=O (stereo not given) | 6.81% (inactive) | –

Row | SMILES | activity change, negative = cytotoxicity | outcome
21 | c1ccc2cnccc2c1 | -0.72% (inactive) | –
22 | CC/C(C)=N\O[Si](C)(O/N=C(\C)CC)O/N=C(\C)CC | 3.48% [at 95.3 µM] (inactive) | –
23 | CC(C)OC(=O)OCOP(=O)(CO[C@H](C)Cn1cnc2c(N)ncnc21)OCOC(=O)OC(C)C | – | inactive
24 | CCCCCCCCCOC(=O)c1ccccc1C(=O)OCCCCCCCCC | -8.47% (inactive) | –
25 | Cc1cccc(Cl)c1 | 6.36% (inactive) | –
26 | Cc1c(NC(=O)c2cccnc2)c(=O)n(-c2ccccc2)n1C | 4.16% [at 39.1 µM] (inactive) | –
27 | CN(C)C(C)(C)CO | -4.71% (inactive) | –
28 | CC1(C)CC(OC(=O)CCCCCCCCC(=O)OC2CC(C)(C)NC(C)(C)C2)CC(C)(C)N1 | 5.62% [at 39.1 µM] (inactive) | –
29 | CC(C)=CCC[C@@](C)(O)[C@H]1CC=C(C)CC1 | -5.91% (inactive) | –
30 | CCCCCc1cccc(=O)o1 | 5.72% (inactive) | –
31 | CCc1occc(=O)c1O | 3.46% (inactive) | –
32 | C[C@]12CCC(=O)C=C1CC[C@H]1[C@@H]3CC[C@](O)(C(=O)CO)[C@@]3(C)C[C@H](O)[C@@]12F | – | inactive
33 | Cc1ccnc(N)c1 | 10.1% (inactive) | –
34 | COc1c2occc2c(OC)c2c(=O)cc(C)oc12 | 9.67% [at 39.1 µM] (inactive) | –
35 | CCCCCCCCCCCCCBr | 3.74% (inactive) | –
36 | O=Cc1cc2ccccc2o1 | -3.1% (inactive) | –
37 | CC1(C)[C@H]2CC[C@](C)(C2)[C@H]1O | -6.21% [at 95.3 µM] (inactive) | –
38 | Cc1cc(C)c(C(=O)O)c(C)c1 | 3.81% (inactive) | –
39 | N#Cc1cscn1 | 6.15% (inactive) | –
40 | CC1c2ccccc2CN1NC(=O)c1ccc(Cl)c(S(N)(=O)=O)c1 (stereo not given) | -6.73% (inactive) | –
